Source: PubChem
A selection: hits, their analogues and other compounds. The true share with any hit is near 11%.
ALDH1A1 inh = ALDH1A1 (human) enzyme inhibition. P00352. Purified ALDH1A1, NADH fluorescence, propionaldehyde substrate. Potency, µM (titrated, usually from 75.3 µM), for the others: top-dose activity, negative = inhibition, hits mostly inhibitors. 220,000 tested, 7.3% active;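 also: potency is read from the fitted curve at half-maximal effect; plate controls were no enzyme wells and a reference inhibitor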
NPSR antagonist = antagonists of human neuropeptide S receptor cAMP signaling; CHO-NPSR cells, cAMP TR-FRET, antagonist mode; Potency, µM (top dose mostly 38.3 µM), for inactives: top-dose activity change, negative = inhibition, most hits filed as inhibitors; 220,000 tested, 1% active; active = well fitted curve in the direction sought with a large enough effect; inconclusive = small, poorly fitted or top-dose-only effect, or another doubt; inactive = no such curve, though single readings can be large; an effect the other way counts as inactive or inconclusive; also: potency is read from the fitted curve at half-maximal effect; nearly all actives have a fitted effect of over 50% in size
Target sequence (Q6W5P4 whole entry, looked up): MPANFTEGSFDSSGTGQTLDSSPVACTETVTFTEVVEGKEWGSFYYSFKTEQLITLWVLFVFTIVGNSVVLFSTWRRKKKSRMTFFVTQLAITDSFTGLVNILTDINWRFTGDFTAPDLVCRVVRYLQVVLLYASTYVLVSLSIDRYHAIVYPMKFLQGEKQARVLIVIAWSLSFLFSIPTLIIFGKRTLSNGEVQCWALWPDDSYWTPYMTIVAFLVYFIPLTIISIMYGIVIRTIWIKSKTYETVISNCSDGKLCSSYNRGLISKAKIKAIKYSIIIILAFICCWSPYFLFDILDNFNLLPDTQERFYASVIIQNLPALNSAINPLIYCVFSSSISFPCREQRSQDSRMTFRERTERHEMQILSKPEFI
HPGD block = blocks human HPGD enzyme activity; P15428; purified HPGD, NADH fluorescence kinetic, PGE2 substrate; Potency, µM, inactives show top-dose activity change, negative = inhibition, usual class: inhibitors; 150,000 tested, 4.3% active; AID 894; also: potency is read from the fitted curve at half-maximal effect
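20 nM HPGD preincubated 15 min at room temperature with compound in 50 mM Tris-HCl pH 8, 0.01% Tween 20. Started with 1 mM NAD+ and 30 uM prostaglandin E2; NADH fluorescence (360/450 nm) read 5 times over 30-s intervals, last minus first.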
PNC inhibitor = perinucleolar compartment assembly inhibition | activity change (PNC), negative = inhibition, % at 10 µM | AID 2417 | PC3M PTB-GFP, PNC prevalence imaging, 16 h; active compounds read low | 140,000 tested, 3.1% active;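 active = readout at or below -70, meaning at least 70% loss of cells showing the perinucleolar compartment, a nuclear body marking cancer cells; inconclusive = readout between -30 and a set limit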;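 also: plate controls were DMSO wells for no effect and camptothecin positive control wells for full effect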
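PC3M cells stably expressing PTB-GFP, 750–1000 cells/well, treated 16 h at 37 °C with compound (23 nl of library stock), in duplicate. After paraformaldehyde fixation and Hoechst stain, imaged at 20x; PNC prevalence scored by image analysis.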
IMPase cell inh = cell-permeable inhibitors of inositol monophosphatase (IMPase) | P97697 | CHO-M1 cells, IP1 accumulation, HTRF TR-FRET ratio | inhibition (IP1 accumulation), % at 46.1 µM | 120,000 tested, under 10 active | AID 901; active = well fitted curve in the direction sought with a large enough effect in the signal ratio, not every such curve was filed as active; inconclusive = small, poorly fitted or top-dose-only effect, or a change in a side signal; inactive = no such curve, though single readings can be large or run the other way; the % refers to the signal ratio;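 also: cells stimulated with carbachol in lithium chloride buffer; plate controls were DMSO basal wells for no effect and reference inhibitor wells for full effect; higher means more IMPase inhibition seen as more IP1 and lower FRET ratio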
Target sequence (P97697 whole entry, looked up): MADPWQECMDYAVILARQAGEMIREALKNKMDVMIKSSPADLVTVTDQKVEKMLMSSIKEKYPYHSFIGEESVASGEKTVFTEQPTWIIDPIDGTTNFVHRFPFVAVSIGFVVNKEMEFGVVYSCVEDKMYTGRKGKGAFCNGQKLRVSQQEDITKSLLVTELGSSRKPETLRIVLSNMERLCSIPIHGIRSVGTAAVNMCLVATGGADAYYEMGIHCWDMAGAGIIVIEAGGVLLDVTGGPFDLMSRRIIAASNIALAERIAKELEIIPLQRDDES
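Elevated IP1 in lysates lowers TR-FRET signal (665/620 ratio and 620 channel reported). Cells were CHO-M1, given carbachol (50 uM as added) plus 50mM LiCl, pH 7.4, 30 min, 37C; compounds titrated up to 46 uM; AC50 by Hill equation.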
IMPase Li inh = IMPase inhibition in cells with lithium potentiation | AID 1457 | 210,000 tested, 0.35% active | CHO-M1 cells, IP1 TR-FRET (IP-One), carbachol + lithium | Potency, µM (titrated, usually from 59.4 µM), for the others: top-dose activity, negative = IMPase inhibition, actives largely listed as inhibitors; active = well fitted curve in the direction sought with a large enough effect; inconclusive = small, poorly fitted or top-dose-only effect, or another doubt; inactive = no such curve, though single readings can be large; an effect the other way counts as inactive or inconclusive;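 also: IP1 builds up when IMPase is blocked and the TR-FRET signal falls; potency is read from the fitted curve at half-maximal effect; plate controls were basal vehicle for no effect and high inhibitor control for full effect; nearly all actives have a fitted effect of over 50% in size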
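CHO-M1, 2000 cells/well, 16–30 h culture; cpd + low Li+, 30 min 37C; lysis with d2-IP1/Eu-anti-IP1 Ab, 10 min RT; TR-FRET 665/620 ratio and 620 channel; AC50 via Hill.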
* marks the source's active call; other numbers are inactive results; [ ] = remark or other dose. Unless noted, calls follow the shape of the dose curve; as a rule, active = well fitted inhibition curve with a large enough effect (not every such curve was filed as active); inconclusive = small, poorly fitted or top-dose-only effect, or another doubt; inactive = no such curve, though single readings can be large or run the other way. Unless noted, % is scaled to controls: 0 for no effect and ±100 for the full control effect.

Results for Nc1cc(-c2nn[nH]n2)ccc1F ?
ALDH1A1 inh: 8%; NPSR antagonist: -4%[46.1 µM]; HPGD block: -16%; PNC inhibitor: 26; IMPase cell inh: 2; IMPase Li inh: 8%[38.3 µM]

Results for CN(Cc1ccc(Cl)s1)C(=O)CCl ?
ALDH1A1 inh: 0.35µM*; NPSR antagonist: -19%; IMPase Li inh: 9%

What do the screens show for `CC(C)CNC(=O)c1c(N)n(/N=C/c2cccnc2)c2nc3ccccc3nc12`?
ALDH1A1 inh: inconclusive; NPSR antagonist: -11%[46.1 µM]; HPGD block: -23%; PNC inhibitor: 44; IMPase cell inh: 6; IMPase Li inh: 32%[38.3 µM]

What do the screens show for `O=[N+]([O-])c1ccc2c(N=Nc3ccc4ccccc4c3O)c(O)cc(S(=O)(=O)O)c2c1`?
ALDH1A1 inh: -11%[13.5 µM]; HPGD block: 2.8µM*; IMPase Li inh: 8%

Results for Oc1ccc(N2CCN(C(c3cccs3)c3nnnn3CCc3ccccc3)CC2)cc1 (configuration not stated) ?
ALDH1A1 inh: 25µM*; NPSR antagonist: inconclusive; HPGD block: -4%; PNC inhibitor: -29; IMPase cell inh: 9; IMPase Li inh: -1%

How did COc1ccc(CNC(=O)c2ccc[nH]2)cc1Cl do in these assays?
ALDH1A1 inh: 2%; NPSR antagonist: 7%; IMPase Li inh: -1%

How did Cc1nn(-c2ccccc2)c(Cl)c1/C=N/NC(N)=O do in these assays?
NPSR antagonist: 1%

Results for Cn1ccnc1SCC(=O)c1ccc(O)cc1 ?
ALDH1A1 inh: inconclusive; NPSR antagonist: -16%

Results for CCc1c(C)nc(SCC(=O)Nc2ccc3c(c2)OCCO3)[nH]c1=O ?
ALDH1A1 inh: 11µM*; NPSR antagonist: -12%; IMPase Li inh: -4%

How did CC1CCN(S(=O)(=O)c2cccc(C(=O)O)c2)CC1 do in these assays?
ALDH1A1 inh: -1%; NPSR antagonist: 12%[46.1 µM]; HPGD block: -3%; PNC inhibitor: 28; IMPase cell inh: 0; IMPase Li inh: 23%[38.3 µM]

Results for Cc1nn(-c2ccccc2)c(N2CCCC2)c1/C=N/NC(=S)Nc1ccccc1F ?
ALDH1A1 inh: inconclusive; NPSR antagonist: -53%; HPGD block: inconclusive; PNC inhibitor: -86*; IMPase Li inh: 15%

Results for Cn1c(SCC(=O)N2CCCC2)nc2ccccc21 ?
ALDH1A1 inh: inconclusive; NPSR antagonist: 7%; IMPase Li inh: -3%

Results for CCOC(=O)c1cnc(SC)nc1Nc1cccc(F)c1 ?
ALDH1A1 inh: -2%; NPSR antagonist: -8%[46.1 µM]; HPGD block: -9%; PNC inhibitor: 40; IMPase cell inh: 6; IMPase Li inh: 8%[38.3 µM]

What do the screens show for `O=c1[nH]n2c(=O)c3c([nH]c2c1N=Nc1cccc(C(F)(F)F)c1)CCCC3`?
ALDH1A1 inh: 0%; NPSR antagonist: 13µM*; HPGD block: -27%; PNC inhibitor: -19; IMPase cell inh: 0[1.84 µM]; IMPase Li inh: 7%

What do the screens show for `COc1ccc(C(C)=O)cc1CN(C)C`?
ALDH1A1 inh: 8.9µM*; NPSR antagonist: 5%[46.1 µM]; HPGD block: -4%; PNC inhibitor: -2; IMPase cell inh: 10; IMPase Li inh: -27%[38.3 µM]

What do the screens show for `Cc1ccc(/C=N/n2c(-c3ccncc3)n[nH]c2=S)s1`?
NPSR antagonist: 15%

Results for CC1CC(C)(C)Nc2ccc(N=O)cc21 (configuration not stated) ?
ALDH1A1 inh: 10µM*; NPSR antagonist: -48%; IMPase Li inh: 52%

How did COc1ccc(-c2ccc(SCC(=O)c3ccc(F)cc3)nn2)cc1OC do in these assays?
ALDH1A1 inh: 16µM*; NPSR antagonist: -8%; IMPase Li inh: 13%

What do the screens show for `CCC(=O)N1c2ccccc2-c2nnc(SC)nc2OC1c1ccc(N(C)C)cc1` (configuration not stated)?
ALDH1A1 inh: 16µM*; NPSR antagonist: -5%; HPGD block: -5%; PNC inhibitor: 19; IMPase Li inh: 3%

What do the screens show for `CN(Cc1ccccc1)C(=S)NC(=O)c1ccccc1`?
ALDH1A1 inh: 3%; NPSR antagonist: -8%; IMPase Li inh: 7%

How did CC(C)=CCCC(C)NC(=O)NC1CCCCC1 (configuration not stated) do in these assays?
ALDH1A1 inh: 0%; NPSR antagonist: -3%; HPGD block: 35µM*; PNC inhibitor: 0; IMPase cell inh: 3; IMPase Li inh: 7%

What do the screens show for `COc1cc2oc(=O)c(Br)c(C)c2c(OC)c1OC`?
ALDH1A1 inh: 13µM*; NPSR antagonist: 22%[46.1 µM]; HPGD block: -13%; PNC inhibitor: -15; IMPase cell inh: inconclusive; IMPase Li inh: 13µM*

How did CC(C)CC(=O)NC(NC(=S)Nc1sc2c(c1C#N)CCCC2)C(Cl)(Cl)Cl (configuration not stated) do in these assays?
ALDH1A1 inh: 3.5µM*; NPSR antagonist: -29%[46.1 µM]; HPGD block: 14µM*; PNC inhibitor: 75; IMPase cell inh: 3; IMPase Li inh: 18%[38.3 µM]

How did Cc1scc(-c2n[nH]c(=S)n2Cc2ccccc2)c1C do in these assays?
ALDH1A1 inh: -10%; NPSR antagonist: -10%; HPGD block: inconclusive; PNC inhibitor: -28; IMPase Li inh: 5%

How did COc1cccc(C(=O)N/N=c2\oc3c(OC)cccc3cc2C(=O)NCc2ccccc2)c1 do in these assays?
ALDH1A1 inh: 0.32µM*; NPSR antagonist: inconclusive; HPGD block: -2%; PNC inhibitor: 19; IMPase cell inh: 4; IMPase Li inh: 9%

What do the screens show for `O=C(Oc1ccc2ccccc2c1Cl)N1CCCCCC1`?
ALDH1A1 inh: 4%; NPSR antagonist: -29%; HPGD block: inconclusive; PNC inhibitor: 37; IMPase cell inh: 6; IMPase Li inh: 1%

How did COc1ccc(NC(=O)CSc2cc(C)ccc2C)cn1 do in these assays?
ALDH1A1 inh: inconclusive; NPSR antagonist: -19%; IMPase Li inh: 11%
